PubChem BioAssay (NCATS)
Records with an inconclusive call do not appear. Entries that show only a call come without a potency. Active and inactive are the calls of the source. Unless noted, calls come from the whole dose curve; as a rule, active = well fitted curve in the direction sought with a large enough effect; inconclusive = small, poorly fitted or top-dose-only effect, or another doubt; inactive = no such curve, though single readings can be large; an effect the other way counts as inactive or inconclusive.

How the values were obtained:
[1] = qHTS assay for measurement of the activity of small molecule inhibitors on Zika virus induced Caspase-3 activity in human astrocytoma cells (AID 1224859)
Method in brief: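 Luminescent caspase-3/7 read-out (30 min reagent, room temperature) in human SNB-19 cells infected 6 h with ZIKV (2 FFU/cell) after 1 h compound pre-incubation; Data were normalised to uninfected and infected wells.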

[2] = qHTS Screen of the MIPE 4.0 Collection Against Ewings Sarcoma (RDES) (AID 1259252); note: nearly all actives have a fitted effect of over 35% in size; note: potency is the fitted concentration of half-maximal effect
Method in brief: (§1)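 After a 4 h attachment period in RPMI/5% FBS, cells were pin-dosed with test compounds; DMSO served as negative and 9.2 uM bortezomib (final) as positive control. Luminescent CellTiter-Glo signal at 48 h defined viability.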

[3] = qHTS Screen of the MIPE 4.0 Collection Against Ewings Sarcoma (TC71) (AID 1259253); note: nearly all actives have a fitted effect of over 40% in size; note: potency is the fitted concentration of half-maximal effect
Method in brief: as §1

[4] = qHTS Screen of the MIPE 4.0 Collection Against Ewings Sarcoma (EW8) (AID 1259255); note: nearly all actives have a fitted effect of over 35% in size; note: potency is the fitted concentration of half-maximal effect
Method in brief: as §1

[5] = qHTS Screen of the MIPE 4.0 Collection Against Ewings Sarcoma (TC32) (AID 1259256); note: nearly all actives have a fitted effect of over 45% in size; note: potency is the fitted concentration of half-maximal effect
Method in brief: as §1

[6] = NS1 protein of Zika virus - qHTS assay to identify small molecule inhibitors in human HEK 293 cells (AID 1347053); note: nearly all actives have a fitted effect of over 55% in size; note: potency is the fitted concentration of half-maximal effect
Method in brief: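 In this cell-based screen, HEK 293 cultures received compound for one hour before Zika MR766 at MOI = 0.5. NS1 was quantified 24 hours later by TR-FRET, normalized to virus-free wells and infected wells.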

[7] = qHTS of pediatric cancer cell lines to identify multiple opportunities for drug repurposing: Primary screen for TC32 cells (AID 1347089); note: nearly all actives have a fitted effect of over 60% in size
Method in brief: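 A viability screen of TC32 cells was run over 48 h, with primary MIPE doses spanning 0.78 nM–46 µM and NPC doses 0.59 nM–46 µM. ATP luminescence (CellTiter-Glo) served as the read-out.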

[8] = qHTS of pediatric cancer cell lines to identify multiple opportunities for drug repurposing: Primary screen for SJ-GBM2 cells (AID 1347091); note: potency is the fitted concentration of half-maximal effect
Method in brief: (§2)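 Cell viability, CellTiter-Glo luminescence; 500-1,000 cells/well, 8- or 11-point titration, 48 h compound exposure at 37 degrees C, 5% CO2. Controls: DMSO neutral, bortezomib 2.3 µM final as positive.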

[9] = qHTS assay to identify small molecule inhibitors of chordoma cells - UCH-2 (AID 1259356); note: series mostly up to about 46 µM
[10] = P-glycoprotein substrates identified in KB-8-5-11 adenocarcinoma cell line, qHTS therapeutic library screen (AID 1346987); note: nearly all actives have a fitted effect of over 65% in size; note: potency is the fitted concentration of half-maximal effect
Method in brief: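 Human cervical adenocarcinoma KB-8-5-11 cells, selected in colchicine to over-express P-gp and assayed without it, were exposed for 72 h to titrated compounds. An ATP-based luminescent viability signal gave AC50.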

[11] = Natriuretic polypeptide receptor (hNpr1) antagonism - Pilot counterscreen GloSensor control cell line (AID 1347045; calls by dose curve; note: series mostly up to about 38 µM)
Method in brief: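 The SNP-driven cGMP luminescence signal (50 uM, 20 min, room temperature) was measured in GloSensor HEK293 control cells. Compounds were tested as a LOPAC titration series and preincubated for 30-50 min.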

[12] = molecular target: Atrial natriuretic peptide receptor 1 (Homo sapiens) (UniProt P16066); assay: Natriuretic polypeptide receptor (hNpr1) antagonism - Pilot screen (AID 1347049; calls by dose curve;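 note: HEK293 cells with hNpr1 and GloSensor cGMP luciferase stimulated by 0.1 nM hNppA; agonist-evoked cGMP luminescence read 20 min after hNppA addition; series mostly up to about 58 µM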)
Method in brief: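 Receptor antagonism read as cGMP-dependent luminescence in hNpr1/pGS-40F HEK293 cells: pre-read after 30 min compound exposure, post-read 20 min after hNppA agonist at 0.1 nM final, all at room temperature, protected from light; A-71915 titration as control.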

[13] = molecular target: Atrial natriuretic peptide receptor 2 (Homo sapiens) (UniProt P20594); assay: Natriuretic polypeptide receptor (hNpr2) antagonism - Pilot subtype selectivity assay (AID 1347050; calls by dose curve)
Method in brief: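 Antagonist mode: compounds (LOPAC1280, seven 1:5 dilutions) added 30 min before 1 nM hNppC stimulation of hNpr2-HEK293 cGMP-sensor cells; luminescence read before and 20 min after agonist at ambient temperature.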

[14] = molecular target: T1, Tyrosine-protein phosphatase non-receptor type substrate 1 (Homo sapiens) + Leukocyte surface antigen CD47 (Homo sapiens) (UniProt P78324+Q08722); assay: CD47-SIRPalpha protein protein interaction - LANCE assay qHTS validation (AID 1347057; active = well fitted curve in the direction sought with a large enough effect in the signal ratio, with a control signal flat, not every such curve was filed as active; the % refers to the signal ratio; note: series mostly up to about 38 µM)
Method in brief: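 Inhibition of soluble CD47/SIRPalpha ectodomain association by titrated compounds, measured as 665/615 nm time-resolved FRET ratio after sequential 30 min room-temperature incubations.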

[15] = molecular target: T1, Tyrosine-protein phosphatase non-receptor type substrate 1 (Homo sapiens) + Leukocyte surface antigen CD47 (Homo sapiens); assay: CD47-SIRPalpha protein protein interaction - HTRF assay qHTS validation (AID 1347058; active = well fitted curve in the direction sought with a large enough effect in the signal ratio, not every such curve was filed as active; the % refers to the signal ratio; note: series mostly up to about 38 µM)
Method in brief: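 Soluble extracellular domains (6His-CD47, Avi-tag-biotinylated SIRPalpha) in PBS pH 7.4 with 0.05% IGEPAL CA-630. Compounds were preincubated 30 min at RT with CD47 and anti-His-Eu, then SIRPalpha and SAV-XL665 were added. TR-FRET 665/615 ratio.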

[16] = molecular target: T1, Tyrosine-protein phosphatase non-receptor type substrate 1 (Homo sapiens) + Leukocyte surface antigen CD47 (Homo sapiens); assay: CD47-SIRPalpha protein protein interaction - Alpha assay qHTS validation (AID 1347059);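 note: bead proximity luminescence from CD47 binding SIRPalpha after compound preincubation with SIRPalpha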
Method in brief: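 AlphaScreen signal between CD47-His (12.5 nM) and biotin-SIRPalpha (25 nM) soluble extracellular domains, bead-captured via Ni-NTA and streptavidin. Compounds, in 7-point titrations, met SIRPalpha 30 min before CD47; PBS pH 7.4 with 0.05% IGEPAL.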

[17] = molecular target: Parathyroid hormone/parathyroid hormone-related peptide receptor (Homo sapiens) (UniProt Q03431); assay: qHTS for PTHR1 Agonists: Optimization Screen against the NCGC LOPAC library (AID 1347079);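 note: GloSensor cAMP luminescence in HEK-293 GP2 cells expressing human PTHR1 with IBMX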
Method in brief: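 Signal increase flags agonism. GP2 cells, derived from HEK-293, express human PTHR1 and a GloSensor cAMP construct.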

[18] = qHTS of pediatric cancer cell lines to identify multiple opportunities for drug repurposing: Primary screen for DAOY cells (AID 1347090); note: series mostly up to about 46 µM; nearly all actives have a fitted effect of over 55% in size
Method in brief: as §2

[19] = P-glycoprotein substrates identified in KB-3-1 adenocarcinoma cell line, qHTS therapeutic library screen (AID 1346986); note: nearly all actives have a fitted effect of over 60% in size
Method in brief: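 Dose-response cytotoxicity, KB-3-1 vs P-gp-high KB-8-5-11, no colchicine in assay medium. Read: CellTiter-Glo at 72 h.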

[20] = Identifying Small Molecule Inhibitors of Pancreatic Cancer Stem Cells (Panc1, Spheroid) (AID 1259359); settings: Panc1 spheroid cancer stem cell viability;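 note: potency is the fitted concentration of half-maximal effect; compound exposure lasted 48 h before reading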
Method in brief: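 Monolayer and spheroid cultures are compared. Spheroids form over 14 days in stem cell medium on hydrogel-coated low-attachment plates, then are exposed to compound for 48 h before CellTiter-Glo luminescence.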

T1 sequence (P78324 whole entry, looked up, the tested form may be a part): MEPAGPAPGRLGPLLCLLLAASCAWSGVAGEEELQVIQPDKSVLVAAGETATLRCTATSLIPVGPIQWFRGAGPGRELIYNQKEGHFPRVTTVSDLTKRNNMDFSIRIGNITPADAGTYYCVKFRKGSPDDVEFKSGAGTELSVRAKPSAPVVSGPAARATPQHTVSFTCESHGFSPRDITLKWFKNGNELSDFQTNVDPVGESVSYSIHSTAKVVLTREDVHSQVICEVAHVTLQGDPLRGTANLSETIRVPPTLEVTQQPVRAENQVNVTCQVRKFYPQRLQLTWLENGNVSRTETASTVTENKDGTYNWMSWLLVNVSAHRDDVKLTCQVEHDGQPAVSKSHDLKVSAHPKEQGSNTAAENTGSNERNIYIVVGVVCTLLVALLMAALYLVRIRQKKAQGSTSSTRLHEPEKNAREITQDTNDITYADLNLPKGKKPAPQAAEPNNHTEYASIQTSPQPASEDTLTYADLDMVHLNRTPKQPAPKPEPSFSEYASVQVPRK
T1 sequence (Q08722 whole entry, looked up, the tested form may be a part): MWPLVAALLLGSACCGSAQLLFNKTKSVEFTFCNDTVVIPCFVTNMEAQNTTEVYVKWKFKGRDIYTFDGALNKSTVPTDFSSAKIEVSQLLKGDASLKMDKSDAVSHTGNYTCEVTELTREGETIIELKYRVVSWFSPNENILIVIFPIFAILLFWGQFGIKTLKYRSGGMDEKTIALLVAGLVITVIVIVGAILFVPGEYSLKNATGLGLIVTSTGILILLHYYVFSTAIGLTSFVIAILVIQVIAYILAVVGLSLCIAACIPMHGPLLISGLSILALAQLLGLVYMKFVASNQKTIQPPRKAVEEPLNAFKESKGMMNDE
Sequence of Atrial natriuretic peptide receptor 2 (Homo sapiens) (P20594 whole entry, looked up): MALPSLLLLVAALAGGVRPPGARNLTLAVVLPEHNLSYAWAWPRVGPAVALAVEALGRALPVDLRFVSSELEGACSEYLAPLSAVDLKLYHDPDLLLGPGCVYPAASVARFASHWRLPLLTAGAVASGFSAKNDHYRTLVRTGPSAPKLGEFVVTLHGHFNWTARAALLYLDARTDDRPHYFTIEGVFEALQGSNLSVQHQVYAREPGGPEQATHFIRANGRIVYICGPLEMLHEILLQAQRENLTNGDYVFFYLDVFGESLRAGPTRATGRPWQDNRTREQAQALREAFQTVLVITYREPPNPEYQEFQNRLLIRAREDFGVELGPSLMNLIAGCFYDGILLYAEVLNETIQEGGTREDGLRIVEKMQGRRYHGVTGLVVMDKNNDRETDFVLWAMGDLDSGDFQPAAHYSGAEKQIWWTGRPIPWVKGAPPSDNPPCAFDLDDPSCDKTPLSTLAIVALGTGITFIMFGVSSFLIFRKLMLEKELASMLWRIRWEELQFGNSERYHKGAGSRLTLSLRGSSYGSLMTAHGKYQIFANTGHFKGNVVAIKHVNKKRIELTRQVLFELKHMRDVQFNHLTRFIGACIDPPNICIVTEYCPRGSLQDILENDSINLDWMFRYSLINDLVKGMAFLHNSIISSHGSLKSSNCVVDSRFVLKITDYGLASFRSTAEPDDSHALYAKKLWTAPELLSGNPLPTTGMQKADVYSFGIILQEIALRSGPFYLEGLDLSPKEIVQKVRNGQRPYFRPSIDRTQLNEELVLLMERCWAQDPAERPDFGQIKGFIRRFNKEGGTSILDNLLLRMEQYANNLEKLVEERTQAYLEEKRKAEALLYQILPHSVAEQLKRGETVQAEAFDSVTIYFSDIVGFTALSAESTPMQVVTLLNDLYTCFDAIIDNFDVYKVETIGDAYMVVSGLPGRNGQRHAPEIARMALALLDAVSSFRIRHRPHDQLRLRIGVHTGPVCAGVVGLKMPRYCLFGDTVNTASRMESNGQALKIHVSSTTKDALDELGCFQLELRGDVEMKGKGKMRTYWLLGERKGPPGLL
Sequence of Parathyroid hormone/parathyroid hormone-related peptide receptor (Homo sapiens) (Q03431 whole entry, looked up): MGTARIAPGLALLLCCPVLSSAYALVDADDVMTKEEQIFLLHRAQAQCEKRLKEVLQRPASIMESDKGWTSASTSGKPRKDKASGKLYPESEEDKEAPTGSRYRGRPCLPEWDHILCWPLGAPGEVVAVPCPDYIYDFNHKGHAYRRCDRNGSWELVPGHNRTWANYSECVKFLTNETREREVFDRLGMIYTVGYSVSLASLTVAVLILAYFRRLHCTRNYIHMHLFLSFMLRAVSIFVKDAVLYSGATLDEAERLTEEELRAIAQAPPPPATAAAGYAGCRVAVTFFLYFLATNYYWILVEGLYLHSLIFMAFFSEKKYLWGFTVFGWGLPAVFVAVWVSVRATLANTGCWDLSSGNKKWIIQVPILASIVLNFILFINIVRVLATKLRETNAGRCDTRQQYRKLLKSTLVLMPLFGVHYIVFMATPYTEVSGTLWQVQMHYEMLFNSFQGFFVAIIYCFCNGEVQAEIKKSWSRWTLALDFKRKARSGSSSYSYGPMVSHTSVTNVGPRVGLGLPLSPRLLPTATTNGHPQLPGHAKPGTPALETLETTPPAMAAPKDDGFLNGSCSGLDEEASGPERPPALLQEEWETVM
Sequence of Atrial natriuretic peptide receptor 1 (Homo sapiens) (P16066 whole entry, looked up): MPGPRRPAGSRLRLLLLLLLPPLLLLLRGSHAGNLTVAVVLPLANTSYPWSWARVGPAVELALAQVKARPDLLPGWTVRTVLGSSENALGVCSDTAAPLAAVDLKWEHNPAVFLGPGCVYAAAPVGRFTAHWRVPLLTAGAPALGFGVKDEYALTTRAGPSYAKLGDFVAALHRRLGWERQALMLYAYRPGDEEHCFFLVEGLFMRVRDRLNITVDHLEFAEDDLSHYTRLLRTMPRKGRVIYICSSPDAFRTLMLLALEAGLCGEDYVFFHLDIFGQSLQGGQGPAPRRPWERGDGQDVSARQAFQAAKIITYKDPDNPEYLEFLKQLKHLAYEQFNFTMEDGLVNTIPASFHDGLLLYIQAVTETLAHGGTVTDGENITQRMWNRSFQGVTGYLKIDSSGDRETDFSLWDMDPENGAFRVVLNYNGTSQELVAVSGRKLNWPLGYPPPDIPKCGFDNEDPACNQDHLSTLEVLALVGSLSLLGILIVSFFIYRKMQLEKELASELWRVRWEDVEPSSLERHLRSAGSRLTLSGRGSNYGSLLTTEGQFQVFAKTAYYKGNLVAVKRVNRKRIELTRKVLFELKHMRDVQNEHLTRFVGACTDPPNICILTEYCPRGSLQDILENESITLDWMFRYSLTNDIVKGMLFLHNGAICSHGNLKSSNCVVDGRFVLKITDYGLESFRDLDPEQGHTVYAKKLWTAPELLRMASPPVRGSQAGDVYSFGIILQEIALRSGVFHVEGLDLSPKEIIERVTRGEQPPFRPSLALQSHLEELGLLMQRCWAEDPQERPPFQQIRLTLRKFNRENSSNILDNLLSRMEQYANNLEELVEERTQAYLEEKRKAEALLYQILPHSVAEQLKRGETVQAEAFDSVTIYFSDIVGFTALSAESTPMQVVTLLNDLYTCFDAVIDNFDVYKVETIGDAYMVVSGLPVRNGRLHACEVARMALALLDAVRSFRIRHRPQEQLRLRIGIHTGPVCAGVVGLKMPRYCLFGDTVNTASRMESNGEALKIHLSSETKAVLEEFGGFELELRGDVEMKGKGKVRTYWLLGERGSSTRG

CC=CC[C@@H](C)C(=O)[C@H]1C(=O)N[C@@H](C(C)C)C(=O)N(C)CC(=O)N(C)[C@@H](CC(C)C)C(=O)N[C@@H](C(C)C)C(=O)N(C)[C@@H](CC(C)C)C(=O)N[C@@H](C)C(=O)N[C@H](C)C(=O)N(C)[C@@H](CC(C)C)C(=O)N(C)[C@@H](CC(C)C)C(=O)N(C)[C@@H](C(C)C)C(=O)N1C
Potency [1]: inactive | Potency [2]: 18.7 µM (active) | Potency [3]: 16.6 µM (active) | Potency [4]: inactive | Potency [5]: 18.7 µM (active) | Potency [6]: inactive | Potency [7]: inactive | Potency [8]: 18.7 µM (active)

CCn1cc(C(=O)O)c(=O)c2ccc(C)nc21
Potency [1]: inactive | Potency [2]: inactive | Potency [3]: inactive | Potency [4]: inactive | Potency [5]: inactive | outcome [9]: inactive | Potency [10]: inactive | Potency [11]: inactive | outcome [12]: inactive | outcome [13]: inactive | Potency [6]: inactive | outcome [14]: inactive | outcome [15]: inactive | outcome [16]: inactive | outcome [17]: inactive | Potency [7]: inactive | Potency [18]: inactive | Potency [8]: inactive

COc1ccc(-c2coc3cc(O)cc(O)c3c2=O)cc1
Potency [1]: inactive | Potency [3]: inactive | Potency [4]: inactive | Potency [5]: inactive | Potency [19]: inactive | Potency [10]: inactive | Potency [6]: inactive | Potency [7]: inactive | Potency [18]: inactive | Potency [8]: inactive

NC[C@@H]1O[C@@H](O[C@H]2[C@@H](O)[C@H](O[C@@H]3[C@@H](O)[C@@H](N)C[C@H](N)[C@H]3O[C@H]3O[C@H](CN)[C@@H](O)[C@@H](O)[C@H]3N)O[C@H]2CO)[C@H](N)[C@@H](O)[C@@H]1O
Potency [1]: inactive | Potency [3]: inactive | Potency [4]: inactive | Potency [6]: inactive | Potency [7]: inactive | Potency [18]: inactive | Potency [8]: inactive

O=c1ccn([C@@H]2O[C@H](CO)[C@H](O)[C@H]2O)c(=O)[nH]1
Potency [1]: inactive | Potency [4]: inactive | Potency [5]: inactive | Potency [19]: inactive | Potency [10]: inactive | Potency [6]: inactive | Potency [7]: inactive | Potency [18]: inactive | Potency [8]: inactive

CC(C)(C)C(=O)Oc1ccc2c(c1)nc(NC(=O)c1cccc([N+](=O)[O-])c1)n2CCCO
Potency [1]: inactive | Potency [3]: inactive | Potency [5]: inactive | Potency [6]: inactive | Potency [7]: inactive

COc1cccc([C@@H](C)NCCCc2ccccc2Cl)c1
Potency [1]: inactive | Potency [4]: inactive | Potency [5]: inactive | Potency [19]: inactive | Potency [10]: inactive | Potency [6]: inactive | Potency [7]: inactive

CC=C(C)C(=O)O[C@H]1C(C)=C[C@]23C(=O)[C@@H](C=C(CO)[C@@H](O)[C@]12O)[C@H]1[C@@H](C[C@H]3C)C1(C)C
Potency [1]: inactive | Potency [3]: 8.33 µM (active) | Potency [6]: 11.8 µM (active) | Potency [7]: inactive | Potency [8]: 18.7 µM (active)

COc1cc(O)c2c(c1)C(=O)c1cc(C)cc(O)c1C2=O
Potency [1]: inactive | Potency [3]: inactive | Potency [5]: inactive | Potency [10]: inactive | Potency [6]: inactive | Potency [7]: inactive | Potency [18]: inactive | Potency [8]: inactive

CC1CCC(C(=O)N(c2cc(C#CC(C)(C)C)sc2C(=O)O)C2CCC(O)CC2)CC1 (stereo unspecified)
Potency [1]: inactive | Potency [3]: 26.4 µM (active) | Potency [5]: inactive | Potency [10]: inactive | Potency [7]: inactive | Potency [8]: inactive

C[C@]12CCC3c4ccc(O)cc4CCC3C1CCC2=O (stereo partly specified)
Potency [1]: inactive | Potency [3]: 14.8 µM (active) | Potency [5]: 6.62 µM (active) | Potency [10]: inactive | Potency [6]: inactive | Potency [7]: inactive

CC[C@H]1OC(=O)[C@H](C)[C@@H](O[C@H]2C[C@@](C)(OC)[C@@H](O)[C@H](C)O2)[C@H](C)[C@@H](O[C@@H]2O[C@H](C)C[C@H](N(C)C)[C@@H]2O)[C@](C)(O)C[C@@H](C)CN(C)[C@H](C)[C@@H](O)[C@]1(C)O
Potency [1]: inactive | Potency [4]: 16.6 µM (active) | Potency [5]: 13.2 µM (active) | Potency [19]: inactive | Potency [10]: inactive | Potency [6]: inactive | Potency [7]: inactive | Potency [18]: inactive | Potency [8]: inactive

COc1cc(N2CCC(N3CCN(C)CC3)CC2)ccc1Nc1ncc(Cl)c(Nc2ccccc2S(=O)(=O)C(C)C)n1
Potency [1]: inactive | Potency [3]: inactive | Potency [20]: 0.418 µM (active) | Potency [10]: 0.651 µM (active) | Potency [7]: inactive | Potency [18]: inactive

C[C@]12CC[C@@H]3c4ccc(O)cc4C[C@@H](CCCCCCCCCS(=O)CCCC(F)(F)C(F)(F)F)[C@H]3[C@H]1CC[C@H]2O (stereo partly specified)
Potency [1]: inactive | Potency [3]: 14.8 µM (active) | Potency [5]: inactive | Potency [10]: inactive | Potency [6]: inactive | Potency [7]: inactive | Potency [18]: inactive | Potency [8]: inactive

NC(=O)[C@@H](CCC(F)(F)F)N(Cc1ccc(-c2ncon2)cc1F)S(=O)(=O)c1ccc(Cl)cc1
Potency [1]: inactive | Potency [3]: 18.7 µM (active) | Potency [5]: 14.8 µM (active) | Potency [6]: inactive | Potency [7]: inactive

NC(=O)c1ccc2nc(-c3ccc(Oc4ccc(Cl)cc4)cc3)[nH]c2c1
Potency [1]: inactive | Potency [3]: 0.526 µM (active) | Potency [6]: inactive | Potency [8]: inactive

Cn1cc(C=C2C(=O)Nc3cccnc32)c2ccccc21
Potency [1]: inactive | Potency [3]: inactive | Potency [5]: inactive | Potency [10]: inactive | Potency [6]: inactive | Potency [7]: inactive | Potency [18]: inactive | Potency [8]: inactive

Cc1ccc(/C=N/NC(=O)c2ccccc2Oc2ccccc2)o1
Potency [1]: inactive | Potency [3]: 20.9 µM (active) | Potency [5]: inactive | Potency [6]: inactive | Potency [7]: inactive | Potency [8]: 20.9 µM (active)

COc1ccc(-c2oc3c(CC=C(C)C)c(OC4O[C@H](CO)[C@@H](O)[C@H](O)[C@@H]4O)cc(O)c3c(=O)c2OC2O[C@@H](C)[C@H](O)[C@@H](O)[C@@H]2O)cc1 (stereo partly specified)
Potency [1]: inactive | Potency [3]: 26.4 µM (active) | Potency [5]: 26.4 µM (active) | Potency [10]: 23.5 µM (active) | Potency [6]: 18.7 µM (active) | Potency [7]: inactive | Potency [8]: 18.7 µM (active)

CN(C)Cc1ccc(-c2nc3cccc4c3n2CCNC4=O)cc1
Potency [1]: inactive | Potency [3]: 18.7 µM (active) | Potency [10]: inactive | Potency [7]: inactive
